From the supplement of paper PMC7366291 come the findings set out here.

Molecules are shown by their SMILES. Counter-ions that a name gives are not always drawn. ± gives the standard deviation of the averaged measurements.

In the assay the test system is Danio rerio Tg(wt1b:EGFP) embryo, pronephros. Put plainly: glomerular width (mean of left and right), fold change vs DMSO control; higher = wider glomerulus. To be noted: 25 µM; exposure: 24-48 hpf. The procedure, abridged: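 Dechorionated Tg(wt1b:EGFP) zebrafish embryos were incubated at 28.5°C from 24 to 48 hpf with 25 μM compound in HEPES-buffered E3 containing 0.5% DMSO and 0.003% PTU. Distances and angles between 16 manually set points on maximum projections of dorsal pronephros images were measured in Fiji, with values over 2 SD from the feature mean excluded. Each feature is a fold change relative to the mean of same-day DMSO-treated embryos.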
`CC(=O)c1ccc(S(=O)(=O)NC(=O)NC2CCCCC2)cc1` [Acetohexamide] displayed a glomerular width of 1.05 ± 0.023.
As to `Cn1c(NCCN(CCO)CCCc2ccc([N+](=O)[O-])cc2)cc(=O)n(C)c1=O` [Nifekalant], the glomerular width amounted to 0.965 ± 0.033.
The same measure for `CCCCCCCN(CC)CCCC(O)c1ccc(NS(C)(=O)=O)cc1` (configuration not stated) [Ibutilide fumarate]: 1.0672 ± 0.00094; for `CCN(CC)CCNC(=O)COc1ccc(OC)cc1` [Mefexamide hydrochloride]: 0.916 ± 0.021.
In the case of `O=C(CCCCC(=O)Nc1c(I)cc(I)c(C(=O)O)c1I)Nc1c(I)cc(I)c(C(=O)O)c1I` [Iodipamide] it was 1.05 ± 0.076; in that of `Cc1ccsc1/C=C/C1=NCCCN1C` [Morantel tartrate], 1.132 ± 0.011.
The same measure for `COc1cccc2c1C(=O)c1c(O)c3c(c(O)c1C2=O)C[C@@](O)(C(C)=O)C[C@@H]3O[C@H]1C[C@H](N)[C@H](O)[C@H](C)O1` [Daunorubicin hydrochloride]: 1.03 ± 0.019; for `CCOC1O[C@H]([C@@H](COCc2ccccc2)OCc2ccccc2)[C@H](OCc2ccccc2)[C@H]1O` (some centres not stated) [Tribenoside]: 0.865 ± 0.056; for `C#C[C@]1(O)CC[C@H]2[C@@H]3CCC4=CC(=O)CC[C@@H]4[C@H]3CC[C@@]21CC` [Norgestrel-(-)-D]: 1.016 ± 0.0075.
On to `O=C(O)Cc1ccccc1Nc1c(Cl)cccc1Cl` [Diclofenac sodium], for which the glomerular width came out at 0.492 ± 0.031.
The compound `Nc1ccc(O)c(C(=O)O)c1` [Mesalamine] returned a glomerular width of 0.956 ± 0.032.
In the case of `CC[C@H](C)C(=O)O[C@H]1CCC=C2C=C[C@H](C)[C@H](CC[C@@H]3C[C@@H](O)CC(=O)O3)[C@H]21` [Mevastatin] it was 0.798 ± 0.046.
